# Compounds with a hit are over-represented: about 21% of the library has one in this group of screens.
# Cycloheximide cs: Cycloheximide Counterscreen for Small Molecule Inhibitors of Shiga Toxin; 12% of 300,000 active; AID 2314, 2010; max response, %; cell reporter, cycloheximide protein synthesis inhibition counterscreen; in the data active = max response mostly above about 13%, no sharp cut-off; inactive = mostly below about 14%; also: read at 38.3 µM for the half of the compounds with a filed dose; 0% is about no effect
# Shiga toxin inh: A qHTS for Small Molecule Inhibitors of Shiga Toxin; Vero cells, Shiga toxin protein synthesis inhibition reporter; inhibition, % at 38.7 µM; 9.2% of 290,000 active; in the data active = inhibition mostly above about 28%, no sharp cut-off; inactive = mostly below about 43%; also: 0% is about no effect
# NS1 inh: qHTS Assay for Inhibitors of Influenza NS1 Protein Function | Potency, µM (titrated, usually from 46.1 µM), inactives show top-dose activity, positive = more growth | 0.4% of 270,000 active; also: potency is read from the fitted curve at half-maximal effect; actives are rising curves; nearly all actives have a fitted effect of over 50% in size
#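 OD600 was taken as the measure of yeast growth restored by compound in an NS1-expressing S. cerevisiae strain. Cells had been washed out of glucose medium and diluted 1:100 into galactose -URA medium, pH 6.0.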
# Pf growth 96h: Primary qHTS for delayed death inhibitors of the malarial parasite plastid, 96 hour incubation; P. falciparum luciferase reporter growth, 96 h; Potency, µM (top dose mostly 28.7 µM), without a hit: at the top dose activity change, negative = inhibition, most hits filed as inhibitors; 6.9% of 320,000 active; active = well fitted inhibition curve with a large enough effect; inconclusive = small, poorly fitted or top-dose-only effect, or another doubt; inactive = no such curve, though single readings can be large or run the other way; also: potency is read from the fitted curve at half-maximal effect; % is scaled to controls: 0 for no effect and ±100 for the full control effect
#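 Compounds incubated with erythrocytes infected by luciferase-expressing P. falciparum (2% hematocrit, 0.05% parasitemia final) for 96 hours, 37 C in 5% CO2. Growth inhibition scored as decreased luciferase luminescence.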
# Pf growth 48h: Primary qHTS for delayed death inhibitors of the malarial parasite plastid, 48 hour incubation; P. falciparum luciferase growth in erythrocytes, 48 h; Potency, µM (titrated, usually from 28.7 µM), without a hit: at the highest dose activity change, negative = inhibition, actives largely listed as inhibitors; 5.9% of 310,000 active; AID 504832, 2011; active = well fitted inhibition curve with a large enough effect; inconclusive = small, poorly fitted or top-dose-only effect, or another doubt; inactive = no such curve, though single readings can be large or run the other way; also: potency is read from the fitted curve at half-maximal effect; % is scaled to controls: 0 for no effect and ±100 for the full control effect
#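 First compound was added to culture medium, then infected red cells at 0.1% parasitemia and 2% hematocrit (final). After incubation at 37 C under 5% CO2, luciferase detection reagent was dispensed and light output recorded.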
# SARS PLP yeast: qHTS of Yeast-based Assay for SARS-CoV PLP. S. cerevisiae expressing SARS-CoV PLpro, growth rescue. Potency, µM (doses to about 32.9 µM), inactives show top-dose activity, positive = growth rescue, actives largely listed as activators. 0.19% of 330,000 active. AID 485353, 2010; also: potency is read from the fitted curve at half-maximal effect; 0% is about no effect; nearly all actives have a fitted effect of over 55% in size
# Active calls of the source: *; ? = inconclusive; . = not tested or not shown; [ ] = dose if it differs, or a comment. Unless noted, calls follow the shape of the full dose curve.
SMILES,Cycloheximide cs,Shiga toxin inh,NS1 inh,Pf growth 96h,Pf growth 48h,SARS PLP yeast
CCOC(=O)c1c(-c2ccc(C)cc2)csc1NC(=S)NC(=O)c1ccccc1,-1.4,9.5,-0.6%,7.38µM*,10.4µM*,3.9%
Cc1csc(Nc2ccccc2C(F)(F)F)n1,20.7*,38.6,-149.5%,109.1%,36.5%,-13.6%
COC(=O)CCC(=O)OC1(C)C(=O)C2=CN(CCCOC(C)C)C(c3ccc(OC)cc3)=CC2=C(Br)C1=O (centres undefined),-2.5,-12.7,3.3%,11.7µM*,?,1.6%
COc1ccc(NC(=O)Nc2cccc(C(F)(F)F)c2)cn1,6.4,30.5,-22.9%,?,13.1µM*,-12.7%
O=C(N1CCC(n2nc(-c3ccccc3)oc2=O)CC1)C1(c2ccc(Cl)cc2)CC1,-2.9,-9.6,-3.3%,?,?,-20.3%
COc1ccc(N/C=C/C(=O)c2ccccc2)cc1,8.7,.,-21.7%,426.2%,302.6%,-0.5%
COc1ccc(OC)c(NC(=O)CSc2nc3n[nH]c(C)c3c(=N)n2-c2cccc(Cl)c2C)c1,24.7*,-2.4,-4.5%,?,?,-0.5%
O=C(Nn1cc(C(=O)Nc2ccccc2F)c2ccccc2c1=O)c1cnccn1,-6.1,-6.5,.,?,4.15µM*,7.1%
CC(C)(C)NC(=O)CCCSc1nc2ccccc2s1,46.7*,72.1*,-3.5%,190.2%,187.6%,-0.8%
O=C(Oc1ccc(Cl)c2cccnc12)c1cccc([N+](=O)[O-])c1,1.1,-11.9,19.6%,37.9%,?,-67.6%
COc1ccc(C(C)=O)cc1CSc1nnc(-c2ccncc2)o1,-2.1,-7.0,-7.3%,4.15µM*,?,-2.2%
CC1(C)Cc2c(sc3nc4n(-c5ccccc5)cnn4c(=O)c23)CO1,-2.0,-5.8,1.0%,4.8%,?,1.2%
COc1cccc(/C(O)=C/c2nc3ccc(C(=O)NCCc4cccc(C)c4)cc3[nH]c2=O)c1,13.8,-6.9,20.6%,-10.2%,8.28µM*,6.8%
COc1ccccc1C(CNC(=O)c1cccc(S(=O)(=O)Nc2ccc(C)cc2)c1)N(C)C (centres undefined),0.7,13.5,2.6%,?,?,-1.6%
CCCc1ccc(OCc2ccc(C(=O)NN)o2)c(OC)c1,22.2*,41.0*,5.1%,-20.9%,-2.4%[0.00184 µM],-4.0%
CCOc1cccc2cc(C(=O)NCc3ccccc3Cl)c(=O)oc12,4.2,1.3,24.5%,-15.4%,?,12.3%
C=CCC[C@@H](Cc1ccc(F)cc1)C(=O)OC[C@@H](NC(=O)[C@@H](CC=C)CC(=O)N[C@H](CO)Cc1ccccc1)C(C)(C)C,.,.,.,.,.,-0.7%
CC(=O)Nc1ccc(S(=O)(=O)NCC(=O)NCCc2ccc(S(N)(=O)=O)cc2)cc1,2.2,-5.1,.,0.828µM*,-10.2%,-0.4%
O=Cc1c(OCc2ccccc2)ccc2ccccc12,46.9*,77.9*,-75.5%,47.4%,56.2%,-3.7%
COc1ccc(NC(=O)c2ccc(=O)[nH]c2)cc1S(=O)(=O)N1CCCCC1,-1.0,-3.1,10.9%,-7.7%,1.6%,17.7%
O=C(COC(=O)C12CC3CC(CC(O)(C3)C1)C2)Nc1ccccc1OC(F)F,11.0,4.3,-10.6%,-57.4%,-27.7%,?
CCn1c(=O)cc(C(F)(F)F)[nH]c1=S,-0.8,-3.8,.,28.5%,?,0.3%
CCN(CC)C(=O)Cn1c(=O)n(CC(=O)N2CCCCC2)c(=O)c2sccc21,-1.7,-8.5,-5.6%,?,-7.9%,-2.9%
C/C(=N\O)C(=O)NCc1ccccn1,-2.4,-5.1,1.1%,52.3%,9.0%,-1.7%
COc1ccccc1NC(=O)NC1CCCCCCC1,13.9,34.6,-6.3%,11.7µM*,-28.0%,-7.1%
CCOc1ccc(CC(=N)C2=C(O)CC(C)(C)CC2=O)cc1OCC,-4.2,-3.2,-1.5%,?,0.9%,18.0%
CCCc1cc(=O)[nH]c(SCC(=O)N(CCOC)c2c(N)n(Cc3ccccc3)c(=O)[nH]c2=O)n1,.,.,.,16.1%,-10.0%,-0.2%
CCOc1cccc(-c2csc(C3COc4ccccc4O3)n2)c1 (centres undefined),27.7*,30.5,-7.5%,290.0%,111.3%,8.4%

# High-throughput results from PubChem.
